Results filed as inconclusive are left out. Calls of active or inactive are those of the source. Calls come from the whole dose curve; as a rule, active = well fitted cell-killing curve with a large enough effect; inconclusive = small, poorly fitted or top-dose-only effect, or effect the other way; inactive = no such curve, though single readings can be large or run the other way.
Potency is the fitted concentration of half-maximal effect.

The assay can be described thus: Viability qHTS for spleen associated tyrosine kinase inhibitor (SYKi) drug resistant MV4-11 cells (AID 1963824). Note: nearly all actives have a fitted effect of over 35% in size. The note with it: SYKi-resistant MV4-11 viability, CellTiter-Glo, 72 h; series mostly up to 45 µM. The procedure, abridged:
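CellTiter-Glo luminescence, read 10 min after reagent addition, reports viability after a 72 hr compound exposure. Cells are an MV4-11 line made resistant to SYK inhibition, seeded at 500 per well onto compound-containing plates.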
As to `CC1=CC(=O)[C@@]2(C(C)C)C[C@@H]12`, the Potency was 13 µM (active).

As for `O=C1/C(=C/c2ccc(O)c(O)c2)Oc2ccccc21`, the Potency was 0.517 µM (active).

With `O=C(NCCN1CCC(n2c(=O)[nH]c3ccccc32)CC1)c1cc2cc(F)ccc2[nH]1`, the Potency is 18.4 µM (active).

As for `CC(=O)OC1CC(=O)C2(C)C3CC4=C(OC(C)CC4=O)OC3(C)CCC2C1(C)C` (stereo not given), the Potency result is “inactive”.

For the compound `O=C1CCCC2=C1C1(CCCC1)N=C(Nc1nc3ccccc3o1)N2`, the Potency was 3.66 µM (active).

With `COc1cc(OCc2cccc(-c3ccccc3)c2C)cc(OC)c1CN1CCCC[C@H]1C(=O)O`, the Potency is 8.33 µM (active).

As for `[2H]C([2H])([2H])C(OC(=O)[C@H](C)N[P@](=O)(OC[C@H]1O[C@@H](n2ccc(=O)[nH]c2=O)[C@](C)(F)[C@@H]1O)Oc1ccccc1)C([2H])([2H])[2H]`, the Potency is 9.2 µM (active).

Consider `Cc1noc(-c2ccc(-c3ccc(CC(=O)O)cc3)cc2)c1NC(=O)O[C@H](C)c1ccccc1Cl`, for which the Potency was 20.6 µM (active).

Turning to `COc1cc2ncnc(Nc3ccc(Oc4ccccc4)cc3)c2cc1OC`, the Potency was 0.291 µM (active).

Take `CCn1c(-c2nonc2N)nc2cncc(C(=O)N3CC[C@H](N)C3)c21`: the Potency is 8.2 µM (active).

With `COC(=O)C1C(c2ccc(O)cc2)C(C(=O)OC)C1c1ccc(O)cc1` (stereo not given), the Potency is 10.1 µM (active).

Regarding `CN[C@@H]1[C@H](O[C@H]2[C@H](O[C@@H]3[C@@H](O)[C@H](O)[C@@H](N=C(N)N)[C@H](O)[C@H]3N=C(N)N)O[C@@H](C)[C@]2(O)CO)O[C@@H](CO)[C@H](O)[C@H]1O`, the Potency result is “inactive”.

`C/C(CO)=C1/CCC23COC(C2)C(O)(C(=O)O)CCC13` (stereo not given): the Potency result was “inactive”.

`CC(C)CCCCC(=O)N[C@@H](CO)C(=O)N[C@@H](CC(C)C)C(=O)[C@@]1(CO)CO1`: the Potency was 7.31 µM (active).

Turning to `CC1CC2OCC3(O)CCC(O)C(C14CC(c1ccoc1)OC4=O)C23CO` (stereo not given), the Potency result is “inactive”.

Consider `COc1cc([C@H]2O[C@H](c3cc(OC)c4c(c3)OCO4)[C@H](C)[C@H]2C)cc(OC)c1OC`, for which the Potency is 0.893 µM (active).

Turning to `O=C(NO)c1cnc(N2CCN(S(=O)(=O)c3ccc4ccccc4c3)CC2)nc1`, the Potency result is “inactive”.

Turning to `C/C=C1/[C@H](O[C@@H]2O[C@H](CO)[C@@H](O)[C@H](O)[C@H]2O)OC=C(C(=O)OC)[C@H]1CC(=O)O[C@@H]1O[C@H](CO)[C@@H](O)[C@H](O)[C@H]1O`, the Potency result is “inactive”.

For `CO[C@H]1/C=C/[C@@](C)(O)/C=C/C(=O)O[C@H](C)[C@@H](C)CC/C=C/1C`, the Potency is 12.8 µM (active).

Consider `CNc1nc(Nc2ccc(C(=O)N3CCOCC3)cc2OC)nc2[nH]cc(Cl)c12`, for which the Potency was 6.51 µM (active).

In the case of `COc1cc(N(C)CCN(C)C)c(N)cc1Nc1nccc(-c2cn(C)c3ccccc23)n1`, the Potency is 10.3 µM (active).

In the case of `CC1(C)CC[C@]2(C(=O)O)CC[C@]3(C)C(=CCC4[C@@]5(C)C(=O)C[C@H](O)[C@@](C)(CO)C5CC[C@]43C)[C@@H]2C1` (stereo not given in full), the Potency entry is “inactive”.

As to `CN(C(=O)CNC(=O)/C=C/c1cccc(Cl)c1)C1CCS(=O)(=O)CC1`, the Potency was 0.468 µM (active).

`Nc1nc2ccc([N+](=O)[O-])cc2s1`: the Potency was 27.3 µM (active).

As for `CO[C@H]1C[C@@H]2CC[C@@H](C)[C@@](O)(O2)C(=O)C(=O)N2CCCC[C@H]2C(=O)O[C@H]([C@H](C)C[C@@H]2CC[C@@H](OCCO)[C@H](OC)C2)CC(=O)[C@H](C)/C=C(/C)[C@@H](O)[C@@H](OC)C(=O)[C@H](C)C[C@H](C)/C=C\C=CC=C1C`, the Potency is 11.8 µM (active).

As for `Cn1c(=O)c2c(ncn2Cc2ccc(C(C)(C)C)cc2)n(C)c1=O`, the Potency was 1.16 µM (active).

Take `COc1cn(-c2ccc(-n3cccn3)cc2F)nc(-c2ccnn2-c2ccccc2)c1=O`: the Potency entry was “inactive”.

As to `CCC(C)/C=C(C)/C=C/C(=O)C1CCC(O)C(C)(O)C1=O` (stereo not given), the Potency was 13 µM (active).

Regarding `CCCCOc1ccc(CC/C=C2\SC(=O)N(CCN)C2=O)cc1`, the Potency was 2.91 µM (active).

As for `CCCCC(=O)N1c2ccccc2NC2=C(C(=O)CCC2)C1c1ccccc1Cl` (stereo not given), the Potency was 8.2 µM (active).

Regarding `C=CC(=O)N[C@H]1CCOC[C@H]1Nc1ncc2cc(-c3c(Cl)c(OC)cc(OC)c3Cl)ccc2n1`, the Potency was 20.9 µM (active).

As to `CC(=O)O[C@@H]1[C@@H](O)[C@H](C)O[C@@H](O[C@H]2[C@@H]3C=CO[C@@H](O[C@@H]4O[C@H](CO)[C@@H](O)[C@H](O)[C@H]4OC(C)=O)[C@@H]3[C@@]3(CO)O[C@@H]23)[C@@H]1OC(=O)/C=C/c1ccc(O)cc1`, the Potency result was “inactive”.

For the compound `C=C(C)C(=O)OC1C(OC(C)=O)/C(C=O)=C\CC/C(CO)=C/C2OC(=O)C(=C)C21` (stereo not given), the Potency was 2 µM (active).

Turning to `CC1(C)O[C@H]2CC(=O)OC[C@@]23C1=C(O)C(=O)[C@]1(C)C3CC[C@@]2(C)[C@H](c3ccoc3)OC(=O)[C@H]3O[C@]321` (stereo not given in full), the Potency result is “inactive”.

As for `COc1ccc(-c2ccc3c(N4CCOCC4C)nc(N4CCOCC4C)nc3n2)cc1CO` (stereo not given), the Potency was 0.103 µM (active).

In the case of `COC(=O)[C@@H](NC(=O)[C@H](CC(C)C)NC(=O)N(Cc1ccccc1)C[C@@H](O)[C@H](Cc1ccccc1)NC(=O)OC(C)(C)C)C(C)C`, the Potency was 3.35 µM (active).

Regarding `CCC/C=C/C(=O)O[C@H]1CC(C)(C)CC2[C@@]13[C@H](O)C[C@]1(C)[C@@]2(CCC2[C@@]4(C)CC[C@H](O[C@@H]5O[C@H](C(=O)O)[C@@H](O)[C@H](O[C@@H]6O[C@H](CO)[C@H](O)[C@H](O)[C@H]6O[C@@H]6O[C@@H](C)[C@H](O)[C@@H](O)[C@H]6O[C@@H]6OC[C@](O)(CO)[C@H]6O)[C@H]5O[C@@H]5O[C@H](CO)[C@H](O)[C@H](O)[C@H]5O)C(C)(C)C4CC[C@]21C)O[C@H]3O` (stereo not given in full), the Potency was 2.75 µM (active).

Take `CC(=O)O[C@@H]1[C@@H](OC(=O)/C=C/c2ccccc2)[C@H](C)O[C@@H](O[C@H]2[C@@H]3C=CO[C@@H](O[C@@H]4O[C@H](CO)[C@@H](O)[C@H](O)[C@H]4O)[C@@H]3[C@@]3(CO)O[C@@H]23)[C@@H]1OC(C)=O`: the Potency result is “inactive”.

Take `O=S(=O)(c1ccccc1)N(CC(F)(F)F)c1ccc(C(O)(C(F)(F)F)C(F)(F)F)cc1`: the Potency was 8.2 µM (active).

Regarding `C[C@@H]1C[C@@H](O)[C@@]23CO[C@]2(CO)CCC[C@@H]3[C@@]12C[C@@H](c1ccoc1)OC2=O`, the Potency result is “inactive”.

The record behind these values is PubChem BioAssay (NCATS).
